Data taken from PubChem BioAssay (NCI).
The panel holds about 83,000 compounds, 20% with a hit somewhere; the sample as a whole holds those more often.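 Compound tested at a single concentration for 48 hours in 96-well plates; a percent growth value below 10 was scored as active.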 The source made the active and inactive calls.

Experiments:
Experiment in all cases: NCI-60 one-dose screen, 48 h (100 = growth as untreated, 0 = no growth, -100 = all killed)
Conditions in all cases: 10 µM unless noted
[1] = test system: SR leukemia
[2] = test system: RPMI-8226 leukemia
[3] = test system: OVCAR-8 ovarian
[4] = test system: OVCAR-5 ovarian
[5] = test system: OVCAR-4 ovarian
[6] = test system: SK-OV-3 ovarian
[7] = test system: IGROV1 ovarian
[8] = test system: OVCAR-3 ovarian
[9] = test system: HS 578T breast
[10] = test system: NCI/ADR-RES ovarian

Measured: growth

COc1ccc(/C(C)=N/NC(=O)CSc2nc3ccccc3c(=O)n2CCc2ccc(S(N)(=O)=O)cc2)cc1
inactive: [1] 40.2% | [4] 55% | [7] 19.1% | [8] 16.6% | [9] 29.5% | [10] 79.4%
active: [2] 5.61% | [3] -12.9% | [5] -54.1% | [6] -31.8%

CN1C2CCC1/C(=C\c1ccc(Cl)cc1)C(=O)/C2=C/c1ccc(Cl)cc1
inactive: [1] 24.5% | [2] 20.2% | [4] 102% | [5] 63.5% | [6] 93.4% | [7] 68.8% | [8] 46% | [9] 75.5% | [10] 43.7%
active: [3] -27.1%

ClC1(Cl)C2CCCCCCC21 (stereo not given)
inactive: [1] 108% | [2] 106% | [3] 123% | [4] 116% | [5] 109% | [6] 118% | [7] 107% | [8] 120%

CC(=O)c1ccc(Br)c([N+](=O)[O-])c1
inactive: [1] 94.5% | [2] 96.6% | [3] 107% | [4] 119% | [5] 114% | [6] 109% | [7] 109% | [8] 124% | [9] 90.7%

COc1ncnc2[nH]cc(CN3CCN(c4ccc(F)cc4)CC3)c12
inactive: [1] 105% | [2] 103% | [3] 100% | [4] 102% | [5] 115% | [6] 104% | [7] 102% | [8] 114% | [9] 97.5%

COc1cccc(N2CCN(c3ncnc4cc[nH]c34)CC2)c1
inactive: [1] 39.4% | [2] 35.4% | [3] 40.3% | [4] 104% | [5] 69.2% | [6] 86.5% | [7] 85.4% | [8] 70.9% | [9] 92.5%

CC(=O)OC[C@H]1O[C@@H](n2c(=O)cc(N)[nH]c2=O)C(OC(C)=O)[C@@H]1OC(C)=O (stereo not given in full)
inactive: [1] 106% | [2] 103% | [3] 99.4% | [4] 99.8% | [5] 110% | [6] 106% | [7] 103% | [8] 114% | [9] 95.7% | [10] 103%

CCc1onc(-c2ccc(OC)cc2)c1-c1ccccc1OCCN(CC)CC
inactive: [1] 66.5% | [2] 91.3% | [3] 96.3% | [4] 91.5% | [5] 90.8% | [6] 101% | [7] 83.3% | [8] 96.8% | [9] 89.6% | [10] 75.2%

COc1cc(C2CC(c3ccc(C)cc3)=NN2C=O)ccc1Oc1nc2c(c(=O)n(C)c(=O)n2C)n1C (stereo not given)
inactive: [1] 85.7% | [2] 72.1% | [3] 92.4% | [4] 102% | [5] 77.8% | [6] 124% | [7] 82.6% | [8] 105% | [9] 80.2% | [10] 63%

CCN(CC)CC(=O)Nc1c(C)cc(C(=O)NN)cc1C
inactive: [1] 88.7% | [2] 120% | [3] 107% | [4] 103% | [5] 99.4% | [6] 98.7% | [7] 88.9% | [8] 100% | [9] 91.1% | [10] 98.5%

Clc1ccc(C2=NN[C@H](c3cn(-c4ccccc4)nc3-c3ccccc3)C2)cc1
inactive: [1] 104% | [2] 87.5% | [3] 33.6% | [4] 83.6% | [5] 68.1% | [6] 61.6% | [7] 79.5% | [8] 58.6% | [9] 74.2% | [10] 55.9%

COc1cc(C2CC(c3ccc(Cl)cc3)=NN2C=O)ccc1Oc1ccnc2cc(Cl)ccc12 (stereo not given)
inactive: [1] 63.2% | [2] 65.1% | [3] 44.6% | [4] 92.7% | [5] 28.1% | [6] 60% | [7] 97% | [8] 73.4% | [9] 35.5% | [10] 76.6%

Nc1ccc(C2=NNC(=O)Cc3cc4c(cc32)OCCO4)cc1Cl
active: [8] -14.1%
inactive: [1] 19.6% | [2] 56.2% | [3] 60.1% | [4] 69.7% | [5] 87.8% | [6] 57.1% | [7] 40.8% | [9] 62.2% | [10] 12%

COc1ccc(C(=O)OC2C(OC3C(O)COC(O[C@H]4C[C@H]5[C@@H]6CC=C7C[C@@H](O)CC[C@]7(C)[C@H]6CC[C@]5(C)[C@H]4[C@H](C)C(=O)CCC(C)C)C3OC(N)=O)OCC(O)C2O)cc1 (stereo not given in full)
active: [1] -14.1% | [2] -32.8% | [6] -37.2% | [9] -29.9%
inactive: [3] 25.3% | [4] 36.3% | [5] 44.1% | [7] 19.5% | [8] 58.3% | [10] 86.2%

O=C1Nc2ccc(Br)cc2/C1=N/c1nc(-c2ccccc2)cs1
inactive: [1] 85.2% | [2] 75.6% | [3] 89.1% | [4] 108% | [5] 80.5% | [6] 60.7% | [7] 84% | [8] 75% | [9] 90.3% | [10] 103%

O=C(Nc1ccc([N+](=O)[O-])cc1)c1cc2ccccc2cc1O
active: [1] -17.1% | [2] -26.9% | [3] 0.735% | [5] 1.96% | [6] 9.58% | [9] -19.9% | [10] -9.03%
inactive: [4] 20.7% | [7] 15.2% | [8] 83.6%

Cc1nc(N)nc2c1CCC(Nc1ccccc1)S2 (stereo not given)
inactive: [1] 59.2% | [2] 113% | [3] 103% | [4] 100% | [5] 114% | [6] 109% | [7] 111% | [8] 108% | [9] 103% | [10] 104%

CCOC(=O)Nc1ccc2nc(Sc3ccc(Cl)cc3)sc2c1
inactive: [2] 21.5% | [3] 44.6% | [4] 85.9% | [5] 50.3% | [6] 22.5% | [7] 43.4% | [9] 50.8% | [10] 14%
active: [1] 9.2% | [8] 0.656%

Cc1ccccc1C1CC(=O)c2ccccc2C1C (stereo not given)
inactive: [1] 78.7% | [2] 93.8% | [3] 106% | [4] 97.2% | [5] 101% | [6] 105% | [7] 123% | [8] 116% | [9] 98.9% | [10] 108%

COc1cc(C2CC(c3ccc(Cl)cc3)=NN2C(C)=O)ccc1Oc1ccnc2cc(Cl)ccc12 (stereo not given)
inactive: [1] 76.4% | [2] 87.3% | [3] 26.8% | [4] 81.2% | [6] 18.4% | [7] 58.1% | [8] 24% | [9] 38.8% | [10] 53.2%
active: [5] -23.8%

COc1ccc(/C=C(\C#N)c2cc(OC)c(OC)c(OC)c2)cc1
active: [6] -6.74% | [8] -25.1% | [10] 2.63%
inactive: [1] 12.1% | [2] 12.3% | [3] 15.6% | [4] 38.6% | [5] 35.4% | [7] 17.9% | [9] 36%

COc1ccc2c(c1)OC1=C(C(=O)OC1)C2c1cc(OC)c2c(c1)OCCO2 (stereo not given)
active: [6] -2.33% | [8] -30.4%
inactive: [1] 27.3% | [2] 25% | [3] 20.7% | [4] 32.4% | [5] 48% | [7] 19.3% | [9] 29.6% | [10] 13.9%

CCOC(=O)C1OC2(CCCC2)OC1C(=O)OCC (stereo not given)
inactive: [1] 104% | [2] 84.8% | [3] 108% | [4] 110% | [5] 118% | [6] 105% | [7] 96.6% | [8] 122% | [9] 105% | [10] 117%

Oc1c(C(Nc2cccc3ccccc23)c2ccccc2)ccc2cccnc12 (stereo not given)
inactive: [2] 37.6% | [3] 25% | [4] 49.8% | [5] 11.4% | [6] 49.6% | [7] 21.5% | [8] 22.4% | [9] 63.5%
active: [1] 3.7% | [10] 4.58%

CCN(CC)CC(=O)Nc1c(C)ccc(N)c1C
inactive: [1] 151% | [2] 111% | [3] 105% | [4] 99.2% | [5] 99.1% | [6] 96.7% | [7] 95.4% | [8] 109% | [9] 105% | [10] 99.2%

COc1ccccc1/C=C/C(=O)CCC(=O)O
inactive: [1] 89.1% | [2] 98.8% | [3] 105% | [4] 104% | [5] 104% | [6] 98.5% | [7] 110% | [8] 107% | [9] 96% | [10] 107%

CCN(C(=O)CCl)C(C)(C)C(SSSC(c1ccc(Cl)cc1)C(C)(C)N(CC)C(=O)CCl)c1ccc(Cl)cc1 (stereo not given)
inactive: [1] 17.6% | [2] 51.7% | [3] 77.9% | [4] 107% | [5] 49.3% | [6] 87.5% | [7] 74.3% | [8] 72.3% | [9] 92.5% | [10] 89.8%

O=c1oc2ccccc2cc1-c1cc(-c2ccc(-c3cc(-c4cc5ccccc5oc4=O)nc(-c4cc5ccccc5oc4=O)c3)cc2)cc(-c2cc3ccccc3oc2=O)n1
inactive: [1] 93.7% | [2] 98.2% | [3] 103% | [4] 119% | [5] 100% | [6] 94.3% | [7] 105% | [8] 110% | [9] 104% | [10] 108%
